Screens as filed in PubChem BioAssay.
Rab9 prom act – activators of Rab9 promoter. Huh7 Rab9 promoter-luciferase reporter, luminescence, 24 h. Potency, µM (highest dose often 9.22 µM), for inactives: at the highest dose activation, negative = inhibition, most hits filed as activators. actives 2.8% (n = 320,000); further: % of control where 0% means no effect; nearly all actives have a fitted effect of over 60% in size
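Promoter activation is measured as luciferase luminescence in Huh7 cells stably transfected with a Rab9 promoter–luciferase construct, following 24 h compound exposure at 37 °C and 10 min reagent incubation at ambient temperature.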
FLuc counter – firefly luciferase modulation, counter-screen for miR-21 project. purified FLuc, Km substrates, luminescence inhibition. Potency, µM (series often up to 57.5 µM), for inactives: at the highest dose activity change, negative = inhibition, hits mostly inhibitors. actives 6.9% (n = 360,000). AID 588342;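 further: plate controls were vehicle for no effect and reference inhibitor for full effect; nearly all actives have a fitted effect of over 55% in size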
Target sequence (P08659 whole entry, looked up): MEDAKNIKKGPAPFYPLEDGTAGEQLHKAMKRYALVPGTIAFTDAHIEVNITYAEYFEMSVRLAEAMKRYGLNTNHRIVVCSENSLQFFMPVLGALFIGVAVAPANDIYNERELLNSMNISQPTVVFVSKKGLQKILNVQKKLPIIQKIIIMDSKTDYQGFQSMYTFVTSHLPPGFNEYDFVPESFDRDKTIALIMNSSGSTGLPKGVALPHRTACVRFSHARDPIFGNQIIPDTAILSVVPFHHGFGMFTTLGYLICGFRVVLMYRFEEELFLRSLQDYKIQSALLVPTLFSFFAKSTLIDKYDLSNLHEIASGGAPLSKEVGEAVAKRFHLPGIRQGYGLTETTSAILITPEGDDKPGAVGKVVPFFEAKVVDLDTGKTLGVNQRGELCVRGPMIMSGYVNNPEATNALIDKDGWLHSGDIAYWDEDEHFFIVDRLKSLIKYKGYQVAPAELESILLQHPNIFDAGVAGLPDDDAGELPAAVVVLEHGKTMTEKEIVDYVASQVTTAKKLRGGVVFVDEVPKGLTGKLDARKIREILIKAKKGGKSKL
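Purified P. pyralis luciferase (10nM final) with 10uM D-luciferin and 10uM ATP (Km levels) in 50mM Tris acetate pH 7.5, 10mM Mg acetate, 0.01% Tween-20, 0.05% BSA; qHTS 6-point titration, ~60 µM downward; luminescence read.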
SMN2 splice enh – enhancers of SMN2 splice variant expression | actives 2.8% (n = 210,000) | HEK293 SMN2-luciferase splicing reporter, luminescence, 30-36 h | Potency, µM (series often up to 46.1 µM), without a hit: at the top dose activity change, positive = activation, usual class: activators; further: % of control where 0% means no effect; nearly all actives have a fitted effect of over 55% in size
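qHTS luciferase splicing reporter: luminescence rises when SMN2 exon 7 is included in transfected HEK293 cells. Compound exposure lasted 30-36 h at 37C, with 4.5 mM final sodium butyrate as control, followed by a ONE-Glo read.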
ELG1 repair inh – ELG1-dependent DNA repair inhibition | HEK293T ELG1-luciferase reporter, luminescence, 16 h; DNA damage induced by 5-fluorouridine | Potency, µM (titrated, usually from 46.1 µM), for the others: top-dose activity change, negative = inhibition, most hits filed as inhibitors | actives 2.3% (n = 330,000); further: on the % scale 0 is the no-effect control and ±100 the full control effect; nearly all actives have a fitted effect of over 55% in size
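Quantitative HTS, concentration-response format. 2,000 cells/well co-treated with 5-fluorouridine and compound, 16 hr in 5% CO2 at 37 °C; ONE-Glo luminescence read after 30 min.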
ELG1 genotox – inducers of genotoxicity in HEK293T ELG1-luciferase cells. HEK293T ELG1-luciferase reporter, luminescence, 16 h. Potency, µM (doses to about 46 µM), inactives show at the highest dose activity change, positive = activation, actives largely listed as activators. actives 1.3% (n = 330,000); further: % of control where 0% means no effect; nearly all actives have a fitted effect of over 60% in size
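Luminescence read-out: rising ELG1-luciferase signal, reflecting elevated ELG1 protein under genetic stress, flags genotoxic compounds. Cells were treated for 16 hr at 37 °C before ONE-Glo detection.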
NPC1 promoter act – NPC1 promoter activation; Huh7 NPC1 promoter luciferase reporter, 24 h; Potency, µM (doses to about 9.22 µM), for the others: top-dose activation, actives largely listed as activators; actives 2.4% (n = 320,000); further: % of control where 0% means no effect; nearly all actives have a fitted effect of over 60% in size
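Luminescence read-out of NPC1 promoter-driven luciferase in stably transfected Huh7 cells; compounds delivered in DMSO and left 24 h at 37C, 5% CO2, qHTS titration format.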
* marks the source's active call; other numbers are inactive results; u = inconclusive; x = not tested or not shown; [ ] = dose if it differs, or a comment. Rows were chosen to be rich in hits. Some 9.2% of all compounds tested hit in one or more screens of this group. The call rests on the fitted dose curve; in most records, active means well fitted curve in the direction sought with a large enough effect; inconclusive means small, poorly fitted or top-dose-only effect, or another doubt; inactive means no such curve, though single readings can be large; an effect the other way counts as inactive or inconclusive. Potency means the concentration at half of the fitted maximal effect.

SMILES	Rab9 prom act	FLuc counter	SMN2 splice enh	ELG1 repair inh	ELG1 genotox	NPC1 promoter act
CCc1nnc(NC(=O)c2ccc3ncsc3c2)s1	u	24µM*	x	u	u	u
O=C(Nc1ncc(Cc2ccccc2Cl)s1)C1CCCO1 (stereo unspecified)	1.4µM*	9.5µM*	13µM*	u	u	3.5µM*
COc1ccccc1Cc1nc(-c2cccnc2)no1	-3%	-4%	x	1%	10%	2%
COc1ccc(-c2cn3nc(C)c(C)nc3n2)cc1OC	2.8µM*	u	x	u	5%	u
O=C(CSc1nc2cc3ccccc3cc2[nH]1)Nc1ccc(F)cc1	x	-14%	-8%	x	x	x
COc1cc(/C=C2/SC(=O)NC2=O)ccc1OC(=O)c1ccco1	9%	17µM*	x	-2%	7%	0%
COc1ccc2cc(C(=O)NC3CCCCC3)c(=O)oc2c1	u	u	8%	16%	u	13%
C#CCN1C(=O)S/C(=C/C=C/c2ccc(N(C)C)cc2)C1=O	2µM*	2.7µM*	7.1µM*	u	9.2µM*	3.2µM*
O=C(/C=C/c1ccc(Cl)cc1Cl)N1CCN(c2ccc([N+](=O)[O-])c(N3CCOCC3)c2)CC1	-7%	1%	-36%	0%	0%	0%
CC(=O)c1cnc2cc(C)nn2c1C	3%	-2%	-10%	12%	1%	-5%
O=C1c2ccccc2C(=O)N1OCc1cccc(Cl)c1	4%	19µM*	-20%	u	3%	0%
COc1cc(-c2nnc(SCC(=O)NCc3ccccc3Cl)o2)cc(OC)c1OC	x	-11%	x	x	x	x
CCN=C1S/C(=C\c2ccc(OC)c(OCC)c2)C(=O)N1CC	-6%	4%	0%	1%	0%	0%
CN(C)c1ccc(C(C(=O)NCC2CCCO2)N(Cc2ccccc2)C(=O)c2snc(C(N)=O)c2N)cc1 (stereo unspecified)	0%	0%	x	12µM*	-12%	1%
O=C(Nc1ccc(O)cc1)c1ccc(C(=O)c2ccccc2)o1	20%	7.6µM*	7%	23%	9%	u
N#C[C@H]1[C@H](c2ccccc2)[C@](C#N)(C(=O)c2ccccc2)[C@@H]2C=Cc3ccccc3N21	x	u	-71%	13µM*	2%	9%
CCc1ccccc1NC(=O)c1cnn2c(C(F)(F)F)cc(-c3ccc(OC)c(OC)c3)nc12	x	-1%	1%	x	x	x
CCOC(=O)N1CCN(C(=O)CN2C(=O)NC(C)(c3ccc4ccccc4c3)C2=O)CC1 (stereo unspecified)	-6%	3%	x	-6%	-1%	-10%
Cc1ccccc1-c1nc2scc(CCNS(=O)(=O)c3ccccc3)n2n1	x	-12%	x	x	x	x
CCOC(=O)c1c(C)[nH]c(C(=O)CSc2ccc(Cl)cc2)c1C	u	6µM*	11µM*	u	u	u
COc1ccc(-c2cn(-c3ccc(Cl)cc3)c3[n+]2CCCCC3)cc1	-17%	0%	x	12µM*	-4%	-13%
CC1(C)c2cc(O)ccc2OC1N1CCOCC1 (stereo unspecified)	-1%	-3%	x	-3%	-7%	3%
COc1ccc(C(=O)N2C(=O)c3ccc(N)cc3C2=O)cc1	u	-17%	29%	u	u	u
CCOC(=O)c1c(C)c(-c2ccccc2)n(CC(=O)NCCCN(CC)CC)c1C	-5%	4%	14%	4%	-1%	-5%
CC(=O)Nc1sc(N/N=C\c2ccccc2)nc1-c1cccs1	6%	19µM*	-49%	u	u	3%
SMILES	Rab9 prom act	FLuc counter	SMN2 splice enh	ELG1 repair inh	ELG1 genotox	NPC1 promoter act
Cc1ccc2c(c1)N(C(=O)CCC(=O)NC1CCCCCC1)CC(C)O2 (stereo unspecified)	10%	-1%	x	16%	4%	-1%
NC(=O)[C@@H]1CC2(CC(c3cccc(NC(=O)COc4ccc(Cl)cc4)c3)=NO2)CN1C(=O)c1ccccc1 (stereo partly specified)	0%	15µM*	x	-11%	-5%	0%
CCc1c(C)nc(Nc2nc(C)c3ccc(OC)cc3n2)[nH]c1=O	u	u	-23%	u	u	16%
COc1ncnc2sc(-c3ccccc3)cc12	3.2µM*	12µM*	u	u	u	u
O=C(CN1C(=O)NC2(CCCCC2)C1=O)Nc1nc2c(F)cc(F)cc2s1	3%	-12%	x	10%	1%	2%
COc1cccc(C(=O)Nc2ccc3ccccc3c2)c1	0.79µM*	0.48µM*	x	u	u	3.2µM*
COc1ccc(-c2cc(C(F)F)n3ncc(C(=O)N4CCN(C(=O)c5ccco5)CC4)c3n2)cc1	-4%	1%	9%	3.3µM*	-8%	-6%
COC(=O)c1sccc1NC(=O)Nc1ccc(OC)cc1	20%	1.7µM*	x	0%	u	18%
Cc1nc2nc(SCC(=O)NC3CCCCC3)nn2c(C)c1Cc1ccccc1Cl	x	-16%	-2%	x	x	x
O=C(Nc1ccc2c(c1)C(=O)NC2=O)c1ccc2ncsc2c1	u	u	11µM*	u	u	u
O=C(c1ccc(N2CCCC2=O)cc1)N1CCN(c2ccccc2)CC1	0%	-2%	-5%	6%	0%	-5%
CCCc1cc2c(OC(=O)CC)c(-c3ccc(C(=O)OCC)o3)c(=O)oc2cc1OC	-6%	24µM*	9%	12%	0%	2%
C/C(=N/NC(=O)c1ccc(Cl)s1)c1cccnc1	3%	0%	x	6%	11%	7%
Cc1ccccc1-c1nc(-c2ccc(NC(=O)c3cccs3)cc2)no1	4µM*	13µM*	-8%	u	2%	u
COc1ccc(OC)c(CNS(=O)(=O)c2cn(C)cn2)c1	-3%	5%	x	20%	-1%	-2%
Cc1ccc(-c2onc3ccc(Br)cc23)cc1	3%	u	x	11%	-1%	4%
CC(C)Sc1nc(SCC(=O)O)c2c3c(sc2n1)COC(C)(C)C3	u	13µM*	x	u	u	u
COc1cccc(N2CCN(S(=O)(=O)c3cn(C)cn3)CC2)c1	0%	1%	x	u	3%	-2%
CCCCOC(=O)Nc1ccc(S(=O)(=O)Nc2nc(C)cc(C)n2)cc1	1%	-1%	x	0%	3%	1%
Cc1ccc(CNC(=O)CCCc2nnc3n(CC(C)C)c(=O)c4sccc4n23)cc1	x	0%	x	x	x	x
Cc1ccc(NC(=O)CSc2nnc(-c3cccs3)o2)cc1S(=O)(=O)N(C)C	3.5µM*	4%	u	u	u	u
COc1ccccc1-c1noc(-c2cccnc2)n1	14%	u	1%	u	21µM*	22%
CCNC(=S)N(Cc1ccco1)Cc1cc2cc3c(cc2[nH]c1=O)OCCO3	0%	-1%	2%	u	1%	8%
O=C(Cc1cccs1)NCCS(=O)(=O)N1CCN(c2cccc(Cl)c2)CC1	-2%	8%	x	-12%	-13%	3%
